Pf growth 48h – P. falciparum growth inhibition at 48 hours (one generation) | P. falciparum luciferase growth in erythrocytes, 48 h | Potency, µM (doses to about 28.7 µM), for the others: top-dose activity change, negative = inhibition, actives largely listed as inhibitors | hit rate 5.9% among 310,000
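Growth was read as firefly luciferase luminescence after a 48 h, 37 C, 5% CO2 exposure of compounds to reporter-bearing P. falciparum cultures (0.1% parasitemia, 2% hematocrit final) in Albumax-supplemented RPMI 1640.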
Pf growth 96h – P. falciparum growth inhibition at 96 hours; Potency, µM (titrated, usually from 28.7 µM), inactives show top-dose activity change, negative = inhibition, usual class: inhibitors; AID 504834; P. falciparum luciferase reporter growth, 96 h; hit rate 6.9% among 320,000
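Infected RBCs, 2% Hct / 0.05% parasitemia final; luciferase-reporter P. falciparum; cpd 96 h, 37 C, 5% CO2; luciferase detection reagent; luminescence.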
HCV inh – inhibitors of hepatitis C virus infection. Huh7.5.1 HCVcc-Cre infection, luciferase reporter, 44 h. Potency, µM (highest dose often 41.8 µM), without a hit: at the top dose activity change, negative = inhibition, most hits filed as inhibitors. hit rate 3.4% among 340,000. AID 651820
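Infectious HCVcc-Cre (~0.5 moi) was added to cells just after compound, with cells seeded 4 h earlier at 1,000 per well. Luciferase activity after 44 h culture reported infection; substrate was incubated 15 min at room temperature before reading.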
AmpC no deterg – AmpC beta-lactamase inhibition without detergent; P00811; AID 485341; Potency, µM (top dose mostly 57.1 µM), for inactives: at the top dose activity change, negative = inhibition, most hits filed as inhibitors; hit rate 0.52% among 330,000; AmpC nitrocefin hydrolysis, absorbance 480 nm, 0.0001% Triton;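 note: plate controls were no compound for no effect and no enzyme for full effect; nearly all actives have a fitted effect of over 20% in size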
Target sequence (P00811 whole entry, looked up): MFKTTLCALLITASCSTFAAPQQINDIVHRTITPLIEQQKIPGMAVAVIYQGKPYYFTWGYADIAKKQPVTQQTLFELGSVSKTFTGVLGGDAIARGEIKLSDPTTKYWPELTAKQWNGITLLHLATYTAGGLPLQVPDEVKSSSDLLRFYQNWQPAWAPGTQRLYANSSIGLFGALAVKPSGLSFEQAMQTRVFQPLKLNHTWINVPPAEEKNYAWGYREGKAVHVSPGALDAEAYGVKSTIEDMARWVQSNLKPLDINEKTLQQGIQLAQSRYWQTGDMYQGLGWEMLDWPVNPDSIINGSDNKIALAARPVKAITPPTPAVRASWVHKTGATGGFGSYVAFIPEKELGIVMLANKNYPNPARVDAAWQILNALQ
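20 mM phosphate pH 7.0 + 0.01% (detergent screen) or 0.0001% Triton X-100; 5.3 nM AmpC reagent; cpd preinc 15 min RT; nitrocefin (800 uM stock) to start; A480 q20 s × 4 min; Activity was normalised to no-enzyme and no-compound control wells.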
AMA1 RON2 block – inhibitors of Plasmodium falciparum AMA1-RON2 interaction; Potency, µM (series often up to 58.2 µM), for inactives: top-dose activity change, negative = inhibition, actives largely listed as inhibitors; hit rate 0.2% among 360,000; AID 720542; AlphaScreen AMA1-biotinylated RON2 peptide binding;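 note: 0% = vehicle wells and -100% = peptide control; nearly all actives have a fitted effect of over 45% in size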
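AMA1 (3D7) with his tag at 25 nM final met compounds first, then biotinylated RON2 peptide at 25 nM; detection used donor plus acceptor beads, 10 µg/mL apiece, read by AlphaScreen after 30 min at room temperature.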
AmpC detergent – AmpC beta-lactamase inhibition with detergent present; AmpC hydrolysis of nitrocefin, absorbance 480 nm, 0.01% Triton; Potency, µM (series often up to 114 µM), for the others: at the highest dose activity change, negative = inhibition, actives largely listed as inhibitors; hit rate 0.041% among 370,000; P00811;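 note: 0% = no-compound wells and -100% = no-enzyme wells; nearly all actives have a fitted effect of over 25% in size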
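AmpC (5.3 nM in the dispensed reagent) in 20 mM phosphate pH 7.0 with 0.01% (detergent screen) or 0.0001% Triton X-100 was preincubated with compounds for 15 min at room temperature. Nitrocefin was then added from an 800 uM solution, and hydrolysis was followed at 480 nm.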
An asterisk follows results filed as active; u = inconclusive; x = no result given. The list is not random: actives were taken first. Their share in the collection is about 11%. Calls come from the whole dose curve; as a rule, active = well fitted curve in the direction sought with a large enough effect; inconclusive = small, poorly fitted or top-dose-only effect, or another doubt; inactive = no such curve, though single readings can be large; an effect the other way counts as inactive or inconclusive. Unless noted, % is set by controls: 0 for no effect and ±100 for the full control effect; potency is the fitted concentration of half-maximal effect.

SMILES | Pf growth 48h | Pf growth 96h | HCV inh | AmpC no deterg | AMA1 RON2 block | AmpC detergent
COc1ccccc1N1CCN(C(=O)c2cc(C3CC3)on2)CC1 | 16.9% | -7.2% | 4.8% | 20µM* | -9.6% | u
CC(=O)c1cn(CC(=O)Nc2ccccc2Cl)c2ccccc12 | 4.2% | 148.2% | 11.2µM* | -5.8% | 3.0% | 1.9%
Cc1cc(Nc2cccc(F)c2)nc(NCc2ccccc2)n1 | 0.37µM* | u | u | -21.3% | -9.3% | u
O=C(Nc1ccc(Cl)c([N+](=O)[O-])c1)C(Sc1ccccc1)c1ccccc1 (centres undefined) | 13.1µM* | u | u | -48.5% | -14.8% | u
CCn1cc(C(=O)NCCN(C)C)c(=O)c2cc(F)c(N3CCN(C)CC3)cc21 | u | u | 14.5% | -8.3% | -1.6% | 1.0%
CCCCOc1ccc(CN=C(N)N)cc1Cl | u | u | 10µM* | -0.7% | 28.5% | 1.0%
CN(C(=O)CSc1nnc(CN2CCCC2)n1Cc1ccccc1)c1ccccc1 | 11.7µM* | u | 1.9% | 35.7% | -10.2% | -12.7%
CCOC(=O)c1nc(NCc2cccnc2)c2ccccc2n1 | 34.5% | x | 9.1% | u | 0.6% | 1.3%
COC(=O)c1cccc(NC(=O)C2CCN(S(=O)(=O)Cc3ccccc3)CC2)c1C | x | x | x | x | x | 28.5%
COc1ccc(OC)c(-c2cc(C3CCN(C(=O)OC(C)(C)C)CC3)[nH]n2)c1 | u | 10.4µM* | -4.6% | 142.9% | 2.9% | 7.9%
O=[N+]([O-])c1ccc(O)c(/C=N/Nc2nn[nH]n2)c1 | u | 102.2% | 3.1% | -16.0% | -93.7% | -7.0%
CC(=O)c1ccc(NC(=S)N(C)C2CCN(C)CC2)cc1 | 6.0% | 2.08µM* | 2.0% | -34.6% | -4.0% | -3.6%
C/C(CC(=O)Nc1ccc(Cl)cc1Cl)=N\NC(=O)c1ccco1 | 21.9% | 17.8% | 9.3% | 7.94µM* | 66.1% | -11.9%
N=c1c2c3c(sc2ncn1Nc1ccccc1)CCC3 | 1.65µM* | 2.94µM* | u | -36.9% | 2.1% | 1.5%
Cc1c(C(=O)Nc2nc(-c3ccc(F)cc3)ns2)oc2ccc(Br)cc12 | x | x | x | x | x | 17.8%
CC[C@]12c3[nH]c4cc(CCC(=O)N(C)C)ccc4c3CCN1C(=O)[C@@H](CC(=O)NCc1cccc(C(F)(F)F)c1)C[C@@H]2C(=O)N1CCN(C(=O)C2CC2)CC1 | x | x | 0.562µM* | 196.9% | 5.8% | x
COc1cccc(C(NC(=O)c2ccccc2F)NC(=O)c2ccccc2F)c1 | 13.1µM* | u | -19.2% | 2.8% | -4.9% | -3.0%
OCCN1CCN(CCCN2c3ccccc3CCc3ccccc32)CC1 | x | x | x | x | -9.8% | x
CCOc1ccc(-c2noc(CSc3nnc(Cc4ccccc4)n3-c3cccc(C)c3)n2)cc1 | x | x | x | x | x | 20.6%
COc1cccc(NC(=O)c2cc([N+](=O)[O-])ccc2NCc2cccnc2)c1 | 10.4µM* | u | u | -35.8% | 0.0% | -11.4%
CCOc1ccccc1NC(=O)CN1c2ccccc2S(=O)(=O)c2ccccc21 | x | x | x | x | x | -2.2%
COc1ccc(-n2nc(C(=O)NCCc3ccc(OC)c(OC)c3)c3c4ccccc4n(C)c3c2=O)cc1Cl | x | x | x | x | x | 2.1%
Cn1c2cc(B(O)O)sc2c2cnn(Cc3c(F)cccc3F)c(=O)c21 | u | u | x | 5.62µM* | x | 2.51µM*
COc1cccc(NC(=O)c2cccc(S(=O)(=O)N3CCN(Cc4ccccc4)CC3)c2)c1 | u | 7.38µM* | u | -21.8% | 0.8% | u
O=C(N/N=C/c1c(O)ccc2ccccc12)c1[nH]ncc1Br | 11.7µM* | 11.7µM* | u | -31.5% | 43.9% | -1.6%
SMILES | Pf growth 48h | Pf growth 96h | HCV inh | AmpC no deterg | AMA1 RON2 block | AmpC detergent
Cc1ccc(Cl)cc1NC(=O)CCc1c(C)nc2c3cccnc3nn2c1C | x | x | x | x | x | -0.1%
Cc1ccc(C)c(N2N=C(C(=O)Nc3ccccc3N3CCCC3)CCC2=O)c1 | u | u | u | 93.0% | u | 3.6%
Cc1nn(C)c2c1c(C(F)(F)F)cc(=O)n2CC(=O)N1CCC(C)CC1 | x | x | x | x | x | -1.6%
O=C(C1CCC(=O)N(C2CCCC2)C1)N1CCN(c2ccc(Cl)cc2)CC1 (centres undefined) | u | 288.2% | -12.3% | 125.0% | -3.1% | -4.6%
Cc1cc(Cl)ccc1NC(=O)COC(=O)c1cc([N+](=O)[O-])ccc1N1CCOCC1 | u | -3.2% | 2.51µM* | -3.7% | 11.6% | 0.0%
CCN(Cc1ccccc1)C(=O)c1cc2c(=O)oc3ccc(C)cc3c2s1 | x | 4.65µM* | u | 10.8% | 0.0% | 16.0%
NC(=O)c1c(NC(=O)c2nc(SCc3ccccc3F)ncc2Cl)sc2c1CCCC2 | x | x | x | x | x | 19.7%
CN(C(=O)CSc1nc2ccc(NC(=O)COc3ccccc3Cl)cc2s1)c1ccccc1 | x | x | x | x | x | 6.4%
Cc1nnc(SCC(=O)N(C(C)C)C(C)C)[nH]c1=O | u | -9.0% | 6.1% | 158.8% | -6.9% | -7.5%
N#Cc1ccc(CN2CCN(C(=O)c3ccc(S(=O)(=O)NCc4ccco4)cc3)CC2)cc1 | u | 3.7µM* | 6.31µM* | 70.9% | 9.5% | 8.5%
CCOC(=O)C1CCN(C(=O)C(=O)c2cn(CC(=O)N3CCCCCC3)c3ccccc23)CC1 | 11.7µM* | 10.4µM* | -26.3% | 121.4% | 0.0% | u
COCCCN(C(=O)c1ccco1)c1nc(-c2cc(OC)ccc2OC)cs1 | x | x | u | -8.7% | -15.2% | -9.4%
NC(=O)CC(NC(=O)Cc1ccc(Br)cc1)c1ccc(NCc2ccc(F)cc2)c([N+](=O)[O-])c1 (centres undefined) | u | -2.9% | 11.2µM* | -30.0% | 0.0% | -2.7%
C[C@H]1c2cccc(O)c2C(O)=C2C(=O)C3(O)C(O)=C(C(N)=O)C(=O)[C@@H](N(C)C)[C@@H]3[C@@H](O)[C@@H]21 (some centres undefined) | 4.65µM* | 0.37µM* | -11.6% | -13.3% | u | u
COc1ccc2c(c1)c1c(c(=O)n(Cc3ccccc3)c(=O)n1CC(=O)Nc1ccccc1F)n2C | x | x | x | x | x | 1.0%
CCC(C(=O)OCc1cc(=O)n2nc(C)sc2n1)c1ccccc1 (centres undefined) | x | x | x | x | x | -5.0%
